Screens as filed in PubChem.
3T3 cytotox: NIH 3T3 cell cytotoxicity. 94,000 compounds, 4.3% hits. Potency, µM (series often up to 96.7 µM), for the others: at the highest dose activity change, negative = cytotoxicity, actives largely listed as inhibitors. AID 1345082. NIH 3T3 viability, CellTiter-Glo ATP luminescence, 48-72 h; active = well fitted curve in the direction sought with a large enough effect; inconclusive = small, poorly fitted or top-dose-only effect, or another doubt; inactive = no such curve, though single readings can be large; an effect the other way counts as inactive or inconclusive; note: % is set by controls: 0 for no effect and ±100 for the full control effect; nearly all actives have a fitted effect of over 55% in size
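Mouse fibroblast NIH 3T3 cells, 400 per well, received compound via pintool and were incubated for 48 or 72 hr prior to CellTiter-Glo ATP luminescence measurement.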
FLuc inh: Photinus pyralis luciferase inhibition | Potency, µM (top dose mostly 115 µM), hits mostly inhibitors | 76,000 compounds, 2.5% hits | purified P. pyralis luciferase, luminescence, biochemical | P08659; active = well fitted curve in the direction sought with a large enough effect; inconclusive = small, poorly fitted or top-dose-only effect, or another doubt; inactive = no such curve, though single readings can be large; an effect the other way counts as inactive or inconclusive; note: % is set by controls: 0 for no effect and ±100 for the full control effect; nearly all actives have a fitted effect of over 65% in size
Target sequence (P08659 whole entry, looked up): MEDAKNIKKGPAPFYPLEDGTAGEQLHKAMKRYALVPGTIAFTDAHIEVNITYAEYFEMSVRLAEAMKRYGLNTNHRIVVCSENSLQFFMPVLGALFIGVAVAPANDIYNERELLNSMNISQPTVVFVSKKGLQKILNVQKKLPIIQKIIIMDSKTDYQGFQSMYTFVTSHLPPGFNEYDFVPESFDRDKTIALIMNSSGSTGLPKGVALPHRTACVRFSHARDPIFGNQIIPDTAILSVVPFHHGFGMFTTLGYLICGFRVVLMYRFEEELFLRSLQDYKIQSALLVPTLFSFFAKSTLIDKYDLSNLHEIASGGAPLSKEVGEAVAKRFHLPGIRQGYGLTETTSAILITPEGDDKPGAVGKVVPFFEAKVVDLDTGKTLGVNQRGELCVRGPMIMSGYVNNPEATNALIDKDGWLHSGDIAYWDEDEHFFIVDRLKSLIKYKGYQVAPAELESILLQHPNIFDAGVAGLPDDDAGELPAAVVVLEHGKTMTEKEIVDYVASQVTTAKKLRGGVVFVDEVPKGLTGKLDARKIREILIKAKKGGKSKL
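Purified 10nM P. pyralis luciferase with 10uM D-luciferin and 10uM ATP in 50mM Tris acetate pH 7.5, 10mM Mg acetate, 0.01% Tween-20, 0.05% BSA. qHTS titration; luminescence read by CCD imager.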
hNpr1 antagonist: antagonists of human natriuretic peptide receptor Npr1; AID 1347048; P16066; 76,000 compounds, 1.6% hits; HEK293 hNpr1 GloSensor cGMP, ANP-stimulated luminescence; Potency, µM (titrated, usually from 46.3 µM), for inactives: at the highest dose activity change, negative = inhibition, most hits filed as inhibitors; note: % is set by controls: 0 for no effect and ±100 for the full control effect; nearly all actives have a fitted effect of over 60% in size
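HEK293 cells stably expressing human Npr1 and cGMP GloSensor pGS-40F, loaded 2 h with 2% GloSensor reagent, given compound 30 min at room temperature. Luminescence read before and 20 min after 0.1 nM hNppA.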
HEK293 tox: kills HEK 293 cells; HEK 293 viability, ATP luminescence (CellTiter-Glo), 48-72 h; AID 1345083; 94,000 compounds, 6.6% hits; Potency, µM (doses to about 115 µM), for the others: at the highest dose activity change, negative = cytotoxicity, usual class: inhibitors; active = well fitted curve in the direction sought with a large enough effect; inconclusive = small, poorly fitted or top-dose-only effect, or another doubt; inactive = no such curve, though single readings can be large; an effect the other way counts as inactive or inconclusive; note: % is set by controls: 0 for no effect and ±100 for the full control effect; nearly all actives have a fitted effect of over 60% in size
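Cells seeded first (HEK 293, 250 cells/well), then compound added by pintool. Incubation ran 48 or 72 hr at 37 degree Celsius. CellTiter-Glo was added and luminescence imaged after 10 min at room temperature.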
Npr1 antag conf: hNpr1 antagonism, confirmation assay. shares compounds with hNpr1 antagonist. Potency, µM (doses to about 57.6 µM), for the others: at the top dose activity change, negative = inhibition, most hits filed as inhibitors. HEK293 hNpr1 cGMP GloSensor luminescence, ANP-stimulated. 1,400 compounds, 76% hits; note: nearly all actives have a fitted effect of over 70% in size
NPR2 antag: selectivity test of Npr1 antagonists against human Npr2 | shares compounds with hNpr1 antagonist | HEK293 hNpr2 GloSensor cGMP luminescence, CNP-stimulated | Potency, µM (top dose mostly 57.6 µM), for inactives: at the highest dose activity change, negative = inhibition, most hits filed as inhibitors | 1,400 compounds, 67% hits | AID 1347046; note: nearly all actives have a fitted effect of over 70% in size
FLuc counter: FLuc enzyme inhibition, Npr1 counter-screen | shares compounds with hNpr1 antagonist | purified FLuc enzyme, luminescence, Km substrate | Potency, µM (titrated, usually from 57.6 µM), inactives show top-dose activity change, negative = inhibition, actives largely listed as inhibitors | 1,400 compounds, 0.7% hits | AID 1347047; active = well fitted curve in the direction sought with a large enough effect; inconclusive = small, poorly fitted or top-dose-only effect, or another doubt; inactive = no such curve, though single readings can be large; an effect the other way counts as inactive or inconclusive; note: series mostly up to about 58 µM; 0% is about no effect
GloSensor ctrl: reduces cGMP signal in GloSensor control cells; HEK293 GloSensor cGMP, SNP-stimulated, luminescence; Potency, µM (doses to about 57.6 µM), for the others: at the top dose activity change, negative = inhibition, hits mostly inhibitors; 1,400 compounds, 69% hits; shares compounds with hNpr1 antagonist; note: % is set by controls: 0 for no effect and ±100 for the full control effect; nearly all actives have a fitted effect of over 70% in size
* = called active by the depositor; [ ] = another dose, or the depositor's remark. An excerpt weighted towards active compounds, which were near 11% of everything screened. Unless noted, calls come from the whole dose curve. Potency is the fitted concentration of half-maximal effect.

Screening Cc1nc(NC(=O)Cn2nc3c(cc2=O)CCCC3)sc1C returned 3T3 cytotox -20%, FLuc inh inactive, hNpr1 antagonist 1% and HEK293 tox -18%.
Screening CSc1cccc(NC(=O)Cn2c(N3CCC(C)CC3)nc(C)cc2=O)c1 returned 3T3 cytotox 11µM*, FLuc inh inactive, hNpr1 antagonist 11µM*, HEK293 tox 11µM*, Npr1 antag conf 12µM*, NPR2 antag 14µM*, FLuc counter 0% and GloSensor ctrl 9.7µM*.
`Nc1nc(NCc2ccc(Cl)cc2Cl)cc(C2CC(O)C2)n1` (stereo not drawn) gave 3T3 cytotox inconclusive, FLuc inh inactive, hNpr1 antagonist 7.1µM*, HEK293 tox inconclusive, Npr1 antag conf 11µM*, NPR2 antag 19µM*, FLuc counter 4% and GloSensor ctrl 9.7µM*.
For CC(=O)Nc1ccc(C2(C(=O)NCc3cccs3)CCC2)cc1 the results were 3T3 cytotox inactive, FLuc inh inactive, hNpr1 antagonist 0% and HEK293 tox 4%.
Screening NC(=O)Cc1c[nH]c2ncc(-c3ccccc3Oc3ccccc3)cc12 returned 3T3 cytotox inconclusive, FLuc inh inactive, hNpr1 antagonist 25µM*, HEK293 tox inconclusive, Npr1 antag conf 35µM*, NPR2 antag 35µM*, FLuc counter -1%[86.2 µM] and GloSensor ctrl 20µM*.
For Cc1noc(C)c1-c1cc2c(cc(-c3ccccc3)n2C)c(N(C)C)n1 the results were 3T3 cytotox inconclusive, FLuc inh inactive, hNpr1 antagonist -17%[70.6 µM] and HEK293 tox inconclusive.
For COc1ccc(CCC(=O)N2CCCC(n3cc(-c4nc(-c5ccccc5)no4)nn3)C2)cc1 (stereo not drawn) the results were 3T3 cytotox inconclusive, FLuc inh inconclusive, hNpr1 antagonist 13µM*, HEK293 tox inconclusive, Npr1 antag conf 24µM*, NPR2 antag 24µM*, FLuc counter 12µM* and GloSensor ctrl 24µM*.
Screening Cc1cc(F)ccc1NC(=O)c1cc2n(n1)CC(c1ccc(Br)cc1)OC2 (stereo not drawn) returned 3T3 cytotox -29%, FLuc inh inactive, hNpr1 antagonist inconclusive, HEK293 tox 79µM*, Npr1 antag conf inconclusive, NPR2 antag inconclusive, FLuc counter 1% and GloSensor ctrl inconclusive.
`COc1ccc(C(=O)Nc2ccc(-c3noc([C@@H]4CCCN4Cc4c[nH]c5ccccc45)n3)cn2)cc1` gave 3T3 cytotox inconclusive, FLuc inh inactive, hNpr1 antagonist 10µM*, HEK293 tox inconclusive, Npr1 antag conf 11µM*, NPR2 antag 19µM*, FLuc counter -5% and GloSensor ctrl 11µM*.
Screening COc1cccc(CCNC(=O)c2c(C)nc3cnccn23)c1 returned 3T3 cytotox inconclusive and HEK293 tox -26%[172 µM].
For CC1=C[C@@H](CNC(=O)c2ccccn2)[C@H](C(C)C)C[C@H]1Cc1nnc(-c2ccncc2)o1 the results were 3T3 cytotox inconclusive, FLuc inh inactive, hNpr1 antagonist 14µM*, HEK293 tox 22µM*, Npr1 antag conf 18µM*, NPR2 antag 22µM*, FLuc counter -1%[86.2 µM] and GloSensor ctrl 18µM*.
For CC(C)CNC(=O)N1CC(Oc2ccc(-c3noc(C4CCOCC4)n3)cc2)C1 the results were 3T3 cytotox inconclusive, FLuc inh inactive, hNpr1 antagonist 14µM*, HEK293 tox inconclusive, Npr1 antag conf 4.8µM*, NPR2 antag 5.4µM*, FLuc counter -17% and GloSensor ctrl 4.3µM*.
For CC1=NS(=O)(=O)N(C)C=C1C(=O)OCc1nc(Cc2ccc(C)cc2)no1 the results were 3T3 cytotox -22%, FLuc inh inactive, hNpr1 antagonist 11µM*, HEK293 tox -27%, Npr1 antag conf 22µM*, NPR2 antag inconclusive, FLuc counter 2% and GloSensor ctrl 19µM*.
`O=C(NCc1cccc(Cl)c1)c1ccc2nnc(-c3ccoc3)n2c1` gave 3T3 cytotox inconclusive and HEK293 tox -29%.
`O=C(C1CC1)N1CCC2(CC1)Cc1ccccc1NC2=O` gave 3T3 cytotox -4%[138 µM], FLuc inh inactive, hNpr1 antagonist -3%[70.6 µM] and HEK293 tox -3%[172 µM].
Screening COCc1ncc(C)n1C1CCN(C(=O)CCc2c[nH]c3ccccc23)C1 (stereo not drawn) returned 3T3 cytotox -25% and HEK293 tox -9%.
Screening Cn1ncc2c(C(=O)NCCCc3ccccc3)cc(-c3ccccc3F)nc21 returned 3T3 cytotox -32% and HEK293 tox inconclusive.
Screening COC(=O)[C@@H]1Cc2ncn(Cc3ccc(Cl)cc3)c2CN1Cc1ccc(CO)o1 returned 3T3 cytotox inconclusive, FLuc inh inactive, hNpr1 antagonist -8%[70.6 µM] and HEK293 tox inconclusive.
Screening O=C(C1CCCC1)N1CCN(c2ccc3nnc(C4CC4)n3n2)CC1 returned 3T3 cytotox -22%[138 µM] and HEK293 tox -4%[172 µM].
O=C(Nc1ccc(F)cc1)c1nc2sccn2c1-c1cccnc1 was read as 3T3 cytotox -3% and HEK293 tox -3%.
For Cc1noc2c(NCCCn3ccnc3)cc(-c3cccc(C(F)(F)F)c3)nc12 the results were 3T3 cytotox inconclusive, FLuc inh inactive, hNpr1 antagonist 0%[70.6 µM] and HEK293 tox inconclusive.
Screening O=C(NC1CCCC1)N1CCC(c2nn(-c3ccccn3)c(=O)[nH]2)CC1 returned 3T3 cytotox -16% and HEK293 tox inactive.
For COCC(=O)N1CCC(C(=O)N2CCC(N3Cc4ccccc4C3=O)CC2)CC1 the results were 3T3 cytotox 1% and HEK293 tox -4%.
